Each compound was assayed against Pro-neuregulin-1, membrane-bound isoform (Homo sapiens) (UniProt Q02297) (assay: NRG1 binders on small-molecule microarrays, primary screen, psychiatric disease protein project, biochemical, small-molecule microarray, fluorescence 635/667 (AID 1075;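 note: score combines 667 nm spot fluorescence with signal to noise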)). Settings: NRG1 binding, 635 nm fluorescence, higher = more signal.
Pro-neuregulin-1, membrane-bound isoform (Homo sapiens), sequence (Q02297 whole entry, looked up, canonical isoform): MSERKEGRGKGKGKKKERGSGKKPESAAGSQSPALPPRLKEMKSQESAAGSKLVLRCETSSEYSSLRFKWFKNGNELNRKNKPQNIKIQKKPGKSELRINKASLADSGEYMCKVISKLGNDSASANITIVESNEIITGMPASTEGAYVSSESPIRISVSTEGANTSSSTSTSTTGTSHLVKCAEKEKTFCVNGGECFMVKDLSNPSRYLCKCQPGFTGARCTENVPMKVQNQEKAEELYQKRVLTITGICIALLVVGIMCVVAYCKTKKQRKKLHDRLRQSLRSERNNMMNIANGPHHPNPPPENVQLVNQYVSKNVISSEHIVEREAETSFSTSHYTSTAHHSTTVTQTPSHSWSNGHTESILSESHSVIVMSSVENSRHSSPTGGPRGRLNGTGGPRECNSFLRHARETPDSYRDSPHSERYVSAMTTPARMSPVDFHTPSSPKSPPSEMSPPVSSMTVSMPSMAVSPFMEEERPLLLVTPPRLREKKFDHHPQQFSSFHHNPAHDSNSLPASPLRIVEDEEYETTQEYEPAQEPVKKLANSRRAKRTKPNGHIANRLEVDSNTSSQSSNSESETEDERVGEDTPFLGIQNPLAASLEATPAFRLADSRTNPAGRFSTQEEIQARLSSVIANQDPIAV
Compound `COCC(=C=CC[C@H](O)c1ccccc1OCCO)C[C@H](O)c1cc(Cl)cc(Cl)c1O` has a composite z-score of 1.43.
Work on `C=CCC(OC(C)=O)[C@@H]1[C@@H](N(Cc2ccc(-c3ccccc3)cc2)C(=O)Cc2ccc(F)cc2)c2cc(OCCCO)ccc2N1C(=O)c1ccc(-c2ccccc2)cc1` (stereo not given in full) yielded a composite z-score of -0.23.
`COCCOC(=O)N1C(=O)[C@@]2(c3cc(C#CC4=CCCCC4)ccc31)[C@H](c1ccc(O)cc1)N1[C@H](c3ccccc3)[C@H](c3ccccc3)OC(=O)[C@H]1[C@@H]2C(N)=O` gave a composite z-score of 0.324.
Work on `O=C1O[C@H](c2ccccc2)[C@H](c2ccccc2)N2[C@H]1[C@@H](C(=O)O)[C@]1(C(=O)Nc3ccc(C#CCCO)cc31)[C@H]2c1ccc(O)cc1` yielded a composite z-score of 0.957.
Work on `O=C(NCc1ccccc1)[C@@]1(Cc2ccccc2)N=C(c2ccc(OCCCO)cc2)O[C@H]1c1ccccc1` yielded a composite z-score of 1.76.
`CCOC(=O)C[C@H]1[C@H](OC(=O)c2cc3ccccc3oc2=O)[C@@H](NC(=O)Cc2ccc(OC)cc2)c2cc(OCCCO)ccc2N1C(=O)c1ccccc1` gave a composite z-score of 0.199.
With `COc1ccc([Si](C)(C)[C@H]2[C@H](CCO)O[C@@]3(C(=O)N(C)c4c(Br)cc(C)cc43)[C@@H]2C)cc1` the composite z-score was 0.679.
In the case of `CN(C)C(=O)[C@@]1(Cc2ccccc2)N=C(c2ccc(OCCCO)cc2)O[C@H]1c1ccccc1N=[N+]=[N-]`, the composite z-score is reported as 1.56.
Compound `CC(=O)NCCCC[C@@H]1NC(=O)[C@@H]2C[C@H](C(=O)NCCCCCCNC(=O)CS)[C@H](c3cccc(OCCO)c3)N2C1=O` has a composite z-score of 0.632.
Work on `CN(C)CCCNC(=O)[C@@]1(C)c2ccccc2C(=O)N(Cc2cc(F)cc(C(F)(F)F)c2)[C@H]1c1ccc(CO)cc1` yielded a composite z-score of 1.05.
`O=C1C[C@]2(c3ccc([N+](=O)[O-])cc3)C(=O)N(CCN3CCOCC3)c3cc(CO)ccc3[C@H]2N1C1CCCCC1` showed a composite z-score of 1.37.
Work on `COC(=O)C=C(CC(O)c1cccc(Cl)c1)OC` (stereo not given) yielded a composite z-score of 1.76.
`COc1ccc(CCN2C(=O)[C@@]3(c4ccc([N+](=O)[O-])cc4)CC(=O)N(C4CCCCC4)[C@@H]3c3ccc(CO)cc32)cc1` was tested, and the composite z-score was 0.0125.
In the case of `O=C1C2C=CC(C(O)C(c3ccccc3)c3ccccc3)N(n3cnnc3)C2C(=O)N1Cc1ccccc1` (stereo not given), the composite z-score is reported as 0.429.
Work on `O=C1c2ccccc2[C@@]2(Cc3ccccc3N(CCN3CCOCC3)C2=O)[C@H](c2ccc(CO)cc2)N1Cc1ccccc1` yielded a composite z-score of -0.561.
`CC(C)(C)OC(=O)CC[C@]1(C(=O)NCC(O)CO)COC(c2ccc(OCCCO)cc2)=N1` (stereo not given in full) was tested, and the composite z-score was 1.97.
`CN1C(=O)[C@]2(Cc3ccccc3)N=C(c3ccc(OCCCO)cc3)O[C@@H]2c2ccccc21` showed a composite z-score of 1.36.
In the case of `O=C1OCCC/C=C\[C@H]2OC34C=CCN(Cn5nnc6ccccc65)C(=O)[C@H]3N(CCO)C(=O)[C@@H]4C12` (stereo not given in full), the composite z-score is reported as 1.21.
`CC(C)C(=C=CC[C@@H](O)c1ccccc1OCCO)CCO` gave a composite z-score of 1.71.
In the case of `N#Cc1ccc(NN2C(C(O)c3c(F)cccc3Cl)C=CC3C(=O)N(c4ccccc4)C(=O)C32)cc1` (stereo not given), the composite z-score is reported as 1.97.
Work on `COC(=O)[C@@]1(Cc2ccccc2)[C@H]2c3cc(C(=O)N4CCCC4)n(Cc4cccc5ccccc45)c3C[C@H]2CN1C(=O)c1ccccc1` yielded a composite z-score of 1.49.
Compound `COCC(=C=CC[C@@H](O)c1ccccc1OCCO)C[C@@H](O)c1cc(Cl)cc(Cl)c1O` has a composite z-score of 0.935.
With `C=CCOC(=O)[C@@H]1[C@H]2C(=O)O[C@H](c3ccccc3)[C@H](c3ccccc3)N2[C@H](c2ccc(OCCOC(=O)[C@@H]3C[C@@H]4C(=O)N[C@@H](Cc5ccccc5)C(=O)N4[C@@H]3c3ccc(O)cc3)cc2)[C@@]12C(=O)Nc1ccc(I)cc12` the composite z-score was 0.612.
`C[C@@H]1ON(c2cccc(C(=O)OC(C)(C)C)c2)[C@H](c2ccc(Br)cc2)[C@H]1C(=O)N1C(=O)OC[C@H]1Cc1ccccc1` gave a composite z-score of 0.457.
`O=C1OCCC=C[C@H]2OC34C=CCN(CCN5CCOCC5)C(=O)[C@H]3N(CCCCCCO)C(=O)[C@@H]4C12` (stereo not given in full) was tested, and the composite z-score was -0.0296.
For `C=CC[C@@]1(C(N)=O)N=C(c2ccc(OCCCO)cc2)O[C@@H]1c1ccccc1CN=[N+]=[N-]`, the composite z-score was 2.17.
`C=CCOC(=O)[C@H]1[C@@H]2C(=O)O[C@@H](c3ccccc3)[C@@H](c3ccccc3)N2[C@@H](c2ccc(OCCOC(=O)[C@H]3C[C@H]4C(=O)N[C@@H](CC(C)C)C(=O)N4[C@H]3c3ccc(O)cc3)cc2)[C@]12C(=O)Nc1ccc(I)cc12` gave a composite z-score of 0.731.
For `CCCCN1CC=CC23O[C@@H]4/C=C\CCC(C)OC(=O)C4[C@H]2C(=O)N(CCCCCO)[C@@H]3C1=O` (stereo not given in full), the composite z-score was 0.768.
`COc1ccc(C(O)C2C=CC3C(=O)NC(=O)C3N2Nc2ccccn2)c2ccccc12` (stereo not given) was tested, and the composite z-score was 1.
With `C=C(COC)/C(=C/C[C@H](OC(=O)c1ccncc1)c1ccc(OCCO)cc1)c1cnc2ccccc2c1` the composite z-score was 1.4.
For `C=C(C)C1C(=C)CN([C@H](CO)c2ccccc2)C1=O` (stereo not given in full), the composite z-score was -0.461.
For `C=CCC(OC(C)=O)[C@@H]1[C@@H](N(Cc2ccc(-c3cccc(C(F)(F)F)c3)o2)C(=O)Cc2ccc(F)cc2)c2cc(OCCCO)ccc2N1C(=O)Cc1ccc(OC)cc1` (stereo not given in full), the composite z-score was -0.14.
`CC(C)c1ccc(NN2C(C(O)c3cc(C(F)(F)F)cc(C(F)(F)F)c3)C=CC3C(=O)N(c4ccccc4)C(=O)C32)cc1` (stereo not given) was tested, and the composite z-score was 1.69.
Compound `COc1ccc([Si](C)(C)[C@H]2[C@H](CCn3cc([C@H](O)c4ccccc4)nn3)O[C@@]3(C(=O)N(Cc4cccc(N5CCOC5=O)c4)c4ccccc43)[C@@H]2C)cc1` has a composite z-score of 0.209.
Compound `Cc1ccc(S[C@]2(C(=O)NCC(C)C)CC(=O)N(Cc3cc(C(F)(F)F)cc(C(F)(F)F)c3)[C@@H]2c2ccc(CO)cc2I)cc1` has a composite z-score of 1.13.

— PubChem BioAssay
